Laboratory results reported in PubChem BioAssay (NCI).
This is part of a sample that, as a whole, favours compounds with a hit. Of some 83,000 tested, about 20% had one in any assay.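 In brief: 96-well plates, 48 h treatment, single concentration, percent growth endpoint.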 Activity calls are given as the source filed them.

The compounds below were run on T-47D breast (assay: NCI-60 one-dose screen, 48 h (100 = growth as untreated, 0 = no growth, -100 = all killed)). Conditions: 10 µM unless noted.
Protocol: Growth inhibition of the T-47D human tumor cell line is measured as a screen for anti-cancer activity. Cells are grown in 96 well plates and exposed to the test compound for 48 hours. Compounds are tested at a single concentration, which is 10^-5 M for most compounds. The reported endpoint is percent growth (GI% or GIPRCNT), where numbers from 0 - 100% represent growth inhibition, and numbers from -100% - 0 represent cell death. For example, a value of 40 represents 60% growth inhibition. A value of 0 means no net growth occurred over the course of the experiment. A value of -40 indicates 40% of cells at the beginning of the experiment died by the end of the experiment. A value of -100 means all cells are dead at the end of the experiment.
NCI-60 Human Tumor Cell Lines Screen was performed using the standard one-dose NCI protocol, which is described in more detail at https://dtp.cancer.gov/discovery_development/nci-60/default.htm.
Compounds with GIPRCNT values below 10 were considered active. Activity score was based on GIPRCNT using the following formula: […]
Score is 0 for GIPRCNT values of 100 or above, 50 for GIPRCNT values of 0, and 100 for GIPRCNT values of -100.

| SMILES | growth |
| --- | --- |
| COc1ccc(-c2nsc3c2NC(=O)CC3c2ccc3c(c2)OCO3)cc1 (stereo not given) | 33.2% (inactive) |
| COc1cc(C2=NOC(c3cc(OC)c(OC)c(OC)c3)C2)ccc1OCCCCOc1cc2c(cc1OC)C(=O)N1CCC[C@H]1C=N2 (stereo not given in full) | -11.9% (active) |
| CCNS(=O)(=O)c1ccc(C)cc1 | 106% (inactive) |
| O=C1c2ccccc2C2N1CCC1CCc3ccccc3N12 (stereo not given) | 107% (inactive) |
| Cc1cc(O)c(C2=NN(c3ccc(S(N)(=O)=O)cc3)C(c3ccc(Cl)cc3)C2)c(C)c1Cl (stereo not given) | 46.9% (inactive) |
| CNC(=O)c1cc(Oc2ccc(NC(=O)c3nc(S(C)(=O)=O)n(C)c3-c3ccc(F)cc3)cc2)ccn1 | 61.5% (inactive) |
| COc1cccc(NC(=O)c2c(-c3ccccc3)c(-c3ccccc3)n[nH]c2=O)c1 | 87.5% (inactive) |
| CC(CN1CCN(C)CC1)CN1c2ccccc2Sc2ccc(C(F)(F)F)cc21 (stereo not given) | 63.4% (inactive) |
| O=C1OCC2=C1C(c1ccc(Cl)c(Cl)c1)c1cc3c(cc1N2CCO)CCC3 (stereo not given) | 63.3% (inactive) |
| COc1ccc(/C=C(/C(=O)N2CCN(c3ccccc3)CC2)c2cc(OC)c(OC)c(OC)c2)cc1N | 65.3% (inactive) |
| CCCCc1n(Cc2ccc3ccccc3n2)cc[n+]1Cc1ccc2ccccc2n1 | 6.69% (active) |
| COc1cc(C2Nc3ccccc3S2)cc(CN2CCOCC2)c1O (stereo not given) | 88.4% (inactive) |
| Cc1cccc(C(=O)O)n1 | 106% (inactive) |
| C/C(=N\NC(=S)Nc1ccccc1)c1ccccn1 | 28.7% (inactive) |
| NC(N)=N/N=C\c1cccc(OCc2ccccc2)c1 | 26.6% (inactive) |
| COc1cc(C2CC(c3ccc(Cl)cc3)=NN2C=O)ccc1OS(=O)(=O)c1ccc(C)cc1 (stereo not given) | 77% (inactive) |
| Cc1cc(C)cc(CCCCCCCCCCCCCCCCCC(=O)O)c1 | 82.4% (inactive) |
| COCCOCCOCc1n(Cc2ccc3ccccc3n2)c2ccccc2[n+]1Cc1ccc2ccccc2c1 | 4.77% (active) |
| O=C(OCc1ccc2c(Cl)cc(Cl)c(O)c2n1)c1cc2ccccc2[nH]1 | -57.2% (active) |
| O=C(Cn1nncc1CN1C(=O)CSC1=O)Nc1ccc(F)cc1 | 97.8% (inactive) |

| SMILES | growth |
| --- | --- |
| CCN(CC)C(Cl)=Nc1ccc(Cl)cc1 | 102% (inactive) |
| O=C1Cc2c([nH]c3ccc([N+](=O)[O-])cc23)-c2ccccc2N1 | 22.1% (inactive) |
| Nc1nc(N)c2cc(Sc3ccc(Cl)cc3)ccc2n1 | 56.4% (inactive) |
| CCOP(=O)(O)OP(=O)(O)OCC | 92.5% (inactive) |
| COc1cc(CN2CCO[C@H](COc3cccc(F)c3)C2)ccc1Cl | 28.2% (inactive) |
| CN(C)c1ccc(C(c2ccccc2)c2ccc(N(C)C)cc2)cc1 | 86.7% (inactive) |
| CC(C)NC(=O)OCC#CCOC(=O)NC(C)C | 99.2% (inactive) |
| C=CCn1c(C)nc2cc(Nc3nc(N4CCOCC4)nc4nc[nH]c34)ccc21 | 75.4% (inactive) |
| CCCCCNCCCCCNc1cc(OC)cc2cccnc12 | 68.1% (inactive) |
| CC1CN(CCCOC(=O)Nc2ccc(Cl)cc2)CCN1C(C)(C)C (stereo not given) | 90% (inactive) |
| C=C(C)[C@@H]1CC[C@]2(C)[C@H](CC=C3[C@@H]4C[C@](C)(C(=O)N5CCN(C)CC5)CC[C@]4(C)CC[C@]32C)[C@@]1(C)CCC#N | 42.4% (inactive) |
| Cc1ccc(N=CNN=C(N)N)cc1 | 98.8% (inactive) |
| CN(C)c1ccc(Nc2c3ccccc3nc3ccccc23)cc1 | 11.1% (inactive) |
| N#Cc1c(N)n(C2OC(CO)C(O)C2O)c2ncnc(N)c12 (stereo not given) | -46.2% (active) |
| COc1ccc(Sc2[nH]c(C=O)c3ccccc23)cc1 | 57.2% (inactive) |
| Nc1nc(N)c2c(n1)NC(c1sc(Cl)nc1Cl)CC(c1ccccc1)=N2 (stereo not given) | 43.6% (inactive) |
| COc1cc2c(cc1OC)C(=O)OC2 | 98.5% (inactive) |
| O=C(/C=C/c1cc([N+](=O)[O-])ccc1Cl)c1ccccc1 | 72.3% (inactive) |
| COc1ccc(C2=CC(c3ccc(OC)cc3Br)N3C=CSC3=N2)cc1 (stereo not given) | 54.6% (inactive) |
| O=C1C=CC(=O)N1c1cccc(N2C(=O)C=CC2=O)c1 | -13.6% (active) |
